Measurements from the supplement of paper PMC6555819.

Assays:
Experiment in all cases: PBM binding z-score (relative to random genomic background probes); higher = stronger binding; sequences stand for … in GC…GCGATTGACAGCGTAGAATGAAGG
[1] = system: FXR:RXRa (NR concentration 270 nM, RXRa partner concentration 90 nM)
Summary of the method: (§1)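 Custom Agilent 4×180K protein-binding microarrays carried double-stranded probes. Their 34-nt variable regions held direct-repeat seeds, single-nucleotide variants, half-site ablations and random human genomic background sequences. Arrays were incubated 1 h with ligand-free nuclear receptor dimers in PBS pH 7.4, 2% milk, 0.02% Triton X-100, 1 mM DTT, 0.2 mg/mL BSA and 0.4 mg/ml salmon testes DNA. Antibodies against each partner (one per run) detected binding, and scanned fluorescence was regression-normalized. Binding z-scores use random background probes as reference.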

[2] = system: LXRa:RXRa (NR concentration 270 nM, RXRa partner concentration 90 nM)
Summary of the method: as §1

[3] = system: LXRa homodimer (NR concentration 270 nM)
Summary of the method: as §1

[4] = system: LXRb:RXRa (NR concentration 270 nM, RXRa partner concentration 90 nM)
Summary of the method: as §1

[5] = system: LXRb homodimer (NR concentration 270 nM)
Summary of the method: as §1

[6] = system: PPARa:RXRa (NR concentration 270 nM, RXRa partner concentration 90 nM)
Summary of the method: as §1

[7] = system: PPARg:RXRa (NR concentration 180 nM, RXRa partner concentration 90 nM)
Summary of the method: as §1

[8] = system: PPARg:RXRa 270nM:90nM, anti-RXR (NR concentration 270 nM, RXRa partner concentration 90 nM)
Summary of the method: as §1

[9] = system: PPARg:RXRa 30nM:10nM, anti-RXR (NR concentration 30 nM, RXRa partner concentration 10 nM)
Summary of the method: as §1

[10] = system: PPARg:RXRa 90nM:30nM, anti-RXR (NR concentration 90 nM, RXRa partner concentration 30 nM)
Summary of the method: as §1

Sequence | PBM binding z-score [1] | PBM binding z-score [2] | PBM binding z-score [3] | PBM binding z-score [4] | PBM binding z-score [5] | PBM binding z-score [6] | PBM binding z-score [7] | PBM binding z-score [8] | PBM binding z-score [9] | PBM binding z-score [10]
TTACCAAGGTGAGCTGAGGTCGCTGATCCAACTC | 1.17 | 0.578 | -0.612 | 0.416 | -1.44 | 1.52 | 0.0966 | 1 | -0.104 | 0.763
TCTATTTGGTCACGGAGGTCACACACGACGGGTA | 3.93 | 3.92 | 3.39 | 3.88 | 2.63 | 4.23 | 4.04 | 4.8 | 4.57 | 4.77
CCTCGGAGGACAGAAAGTCAGAGCTGTCCGCTTT | -0.421 | -0.464 | -0.45 | -1.05 | -0.903 | -0.745 | -0.796 | -0.982 | -1.28 | -1.14
CCTTACGGGTCAAGGTTCTAGCACGGGTGGTACG | 5.14 | 3.35 | -0.039 | 2.64 | -0.204 | 4.86 | 4.7 | 5.18 | 2.28 | 4.24
CCTGCTAGGTTATGGTCAGCTAATCTACAGTATG | -0.0301 | -0.0994 | -0.554 | -0.211 | -0.277 | -0.0739 | -0.279 | -0.092 | -0.295 | -0.423
AATACAGGGTCATCGTAGGCCACAGTACGCACAG | 7.48 | 6.72 | 3.33 | 4.97 | 1.33 | 5.98 | 7.16 | 6.32 | 2.8 | 5.05
CAAACTTGGTCAAGAGGTCAAAGTCCGCTTCCCG | 5.72 | 5.27 | 5.52 | 5.04 | 1.18 | 5.37 | 4.2 | 5.18 | 2.94 | 4.56
GTAGCAAGGTGAATAGGTCGTTGATGAGTAGGCG | 0.435 | 0.286 | -0.884 | 0.119 | -1.35 | 2.05 | 0.986 | 1.48 | 0.12 | 0.807
GCAGACAGGTGAAACGCAGGTAACTCACGGTGGC | -0.0802 | 0.186 | -0.449 | -0.389 | -1.17 | 0.612 | 0.796 | -0.183 | -0.533 | -0.11
AGAACGAGGGCAATGAATTGATAGCACGGGTGGC | 0.314 | 0.102 | -0.259 | 0.0164 | -0.479 | 1.32 | 1.27 | 0.732 | 0.112 | 0.346
CCGACTGGGGAAAGGTTACCATAACGCACAGCCA | 0.564 | 1.86 | 0.0866 | 1.75 | -0.554 | 2.76 | 2.69 | 3.64 | 1.61 | 3.26
CCTTACGGGTCACTGACACGTTATAGCATTTGGA | 5.87 | 3.87 | 0.355 | 3.38 | 0.0224 | 5.4 | 4.48 | 4.55 | 1.45 | 3.25
TCATATAGGTAAAGGTGTAAGTCGAACGATATGA | 0.564 | 0.266 | -0.224 | 0.356 | -0.187 | 1.81 | 3.01 | 3.83 | 4.04 | 4.1
GATACAGGGTCAGCTAGAGGCCAAAGTATGGAAA | 5.01 | 3.57 | 0.0556 | 3.09 | -0.391 | 4.59 | 3.94 | 3.58 | 1.03 | 2.36
CCTCGGAGGACAGAAGGTGAGAGCTGTCCGCTTT | 0.177 | 0.159 | -0.939 | -0.679 | -0.923 | -0.0914 | -0.442 | -0.325 | -0.929 | -0.465
TCTATTAGTGGAAGGGCAACCGACGAGTCCGTTT | 0.67 | 0.688 | 0.218 | 0.807 | 0.57 | 0.716 | 0.0931 | 1.91 | 3.26 | 2.56
TCGAGTAGGTTAGTAGGGGCATTCAGCCAACATA | 0.292 | -0.0612 | -0.0759 | 0.774 | -0.216 | 1.29 | 1.01 | 1.82 | 0.971 | 1.35
ACACCAAGGTGATCGTGAGGTCGTTGATACTAAC | 1.59 | 1.28 | 0.495 | 1.38 | -0.254 | 1.62 | 0.514 | 0.34 | -0.275 | 0.0177
CCTAGCAGGACAATCTGGGTCACTCAAGGCTTGA | 1.05 | 0.686 | -0.28 | 0.742 | -0.672 | 3.31 | 2.44 | 2.26 | 0.245 | 1.56
ATCTCTAGGTAGGACTCAGTTCAGTGAAGAACGC | 0.414 | 0.636 | 0.659 | 0.518 | 1.09 | 0.278 | 0.171 | 0.732 | 0.37 | 0.644
CAGCCTATGTCAGGGCCAGTATAGGAGGAACGTT | -0.392 | -0.569 | -0.136 | -0.524 | -0.259 | -0.324 | 0.129 | -0.472 | -0.514 | -0.506
AGCACGAGGGCACGCTGAGTTGATAGCAGAGTAG | 0.941 | 0.602 | -0.669 | 0.23 | -1.28 | 1.61 | 1.22 | 0.752 | -0.187 | 0.162
CCGGACAGGTGAAAGGTAACTCAGTCTGGTACGC | 0.736 | 0.472 | -0.206 | 0.874 | -0.858 | 3.17 | 4.79 | 5.2 | 3.2 | 5.45
CCTACTTGGCCAAAAAGGTCATTGATGCCGATAA | 4.39 | 4.79 | 3.93 | 4.61 | 1.27 | 4.7 | 1.74 | 3.04 | 0.755 | 1.87
TCTTGTAGATCAGCAGGTTAAGTAAGCTGGCCAA | 0.169 | 0.366 | -0.23 | 0.424 | -0.524 | 0.865 | -0.624 | 1.25 | 2.73 | 2.04
